# The sample as a whole holds a higher share of hits than the screen did.
# Pf Dd2 growth: blocks in vitro growth of P. falciparum Dd2 | P. falciparum Dd2 growth, SYBR Green, 72 h | Potency, µM (doses to about 28.9 µM), most hits filed as inhibitors | 120,000 tested, 4.3% active | AID 1347417; active = well fitted inhibition curve with a large enough effect; note: nearly all actives have a fitted effect of over 65% in size
#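 Readout: SYBR Green fluorescence, 485 nm excitation, 535 nm emission, after ~16 h lysis at 37C. Before that, Dd2-infected red cells (2.5% hematocrit) grew 72 h with compound, 29 uM top final concentration.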
# Hits are given with their value; - = inactive; [ ] = dose if it differs, or a comment.
SMILES,Pf Dd2 growth
COCCN1C(=O)c2ccccc2C(C(=O)NCCc2c[nH]c3ccccc23)C12CCCC2 (stereo unspecified),-
COc1ccc(CN2CCc3oc(C)c(C(=O)N4CCOCC4)c3C2)cc1,-
Cc1cn2nc(C(=O)NCC(C)C)cc2c(N2CCCC2)n1,-
Cc1cn2nnc(C(=O)NC3CCN(Cc4ccccc4)CC3)c2c(=O)[nH]1,-
Cc1cc(C)c2[nH]c(C(=O)NCc3nc(-c4ccccn4)no3)c(C)c2c1,-
CC(=O)Nc1ccc(CN2CCC(c3nc4ccc(C)cc4c(=O)[nH]3)CC2)cc1,-
CC1(c2ccccc2)N(Cc2ccccc2F)C(=O)OC12CCN(Cc1ccc(C#N)cc1)CC2 (stereo unspecified),-
COc1ccc(C)cc1NS(=O)(=O)c1cc2c3c(c1)CC(=O)N3CCC2,-
COc1ccc(C(=O)N2CCN(C(=O)COc3ccc(Br)cc3)CC2)cc1OC,-
COCCN1CCCC2(CCN(C(=O)CCc3ccc(C)cc3)C2)C1=O (stereo unspecified),-
COc1ccc(OC)c(NC(=O)c2ccc3c(c2)C(O)CCCCCN3C)c1 (stereo unspecified),-
COC(=O)c1ccc2nc(C[C@@H]3C[C@@H](C(C)C)[C@H](CNC(=O)[C@@H]4CCCC[C@@H]4C(=O)O)C=C3C)[nH]c2c1,-
c1ccc(Nc2cc3c(cn2)NCCN(Cc2ccsc2)C3)cc1,-
CCOc1ccc(NC(=O)N2CCc3cc(OC)c(OC)cc3C2CNC(C)=O)cc1 (stereo unspecified),-
CCn1c(C)c(CN2CCc3nc(N(C)C)[nH]c(=O)c3CC2)c2ccccc21,-[5.79 µM]
COc1ccc(C(=O)N2CC[C@@H]3COCCN(Cc4cccnc4)[C@@H]3C2)c(OC)c1,-
Cc1cnccc1CNC(=O)c1cc(COc2ccc3c(c2)OCO3)[nH]n1,-
CC(C)=CCC1(CO)CCCN(C(=O)c2cccn2C2CC2)C1 (stereo unspecified),-
CN1CCC(N2CC[C@H](c3nnc(-c4ccc(N(C)C)cc4)o3)C2)CC1,-
CCCSCCCNC(=O)C1CCN(C(=O)c2cc3sccc3n2C)CC1,14µM
O=C(O)C1=NOC2CN([S+](=O)([O-])c3cccc(C(F)(F)F)c3)CC12 (stereo unspecified),-
Cc1noc(C)c1[S+](=O)([O-])N1CCC2(Cc3ccccc3NC2=O)C1 (stereo unspecified),-
CCN(C(=O)C1CCN(S(=O)(=O)c2cc(Br)cc3c2N(C(C)=O)CC3)CC1)c1cccc(C)c1,5.01µM
COc1cc(-c2nc3ncccn3c2Nc2ccc(C)cc2C)ccc1O,12.6µM
FC1(F)C[C@@H](c2nc(C3CC3)no2)N(Cc2ccco2)C1,-
SMILES,Pf Dd2 growth
COc1ccc2c(c1)c(=O)c(S(=O)(=O)c1ccc(Cl)cc1)cn2C,-
COc1ccc(Nc2c3c(nc4ccc(NC(=O)/C=C/c5cccc(OC)c5OC)cc24)CCCC3)cc1OC,4µM
O=C1c2cnc(-c3ccc(F)cc3F)nc2OCCN1Cc1ccc(F)cc1F,-
Cc1cccc(Cn2c(SCc3ccc(C(=O)NC4CCCCC4)cc3)nc3cccnc32)c1,10µM
OCc1cccc(-c2ccc3ncc(Nc4cccc(F)c4)n3n2)c1,-
COc1ccccc1NC(=O)Cn1c(=O)n(Cc2ccccc2)c(=O)c2c3c(sc21)CN(C(C)=O)CC3,-
CN1CCN(C[C@@H]2CN(C(=O)CCc3cn[nH]c3)C[C@@H]2CO)CC1,-
COc1ccc(N2CC(C(=O)N3CCC(C(=O)NCc4cccs4)C3)NC2=O)cc1 (stereo unspecified),-
COCC(=O)N1CCCN(c2cc(C3CC(O)C3)ncn2)CC1 (stereo unspecified),-
COc1ccc(OC)c(NC(=O)Cn2c(-c3ccc(F)cc3)nc(C)c(CCO)c2=O)c1,-
CSc1nc(Nc2cccc(C)c2)c(C#N)c(-c2ccccc2)n1,-
CCOc1ccc2c(c1)c(=O)c(S(=O)(=O)c1ccc(C)cc1)cn2CC(=O)Nc1ccc(C)cc1,-
Cc1nc2c(c(-c3ccc(O)cc3)n1)CN(Cc1cncs1)CC2,-
CN1C(=O)Cc2cc(C(=O)N3CCN(c4ccccc4Cl)CC3)ccc21,-
CS(=O)(=O)N(C1CCOCC1)C1CN(C(=O)Nc2ccccc2)C1,-
CCn1ncc(N2CCC(NC(=O)CCC3CCCCC3)CC2)cc1=O,-
Cc1ccc(C2Cn3nnc(-c4nc(-c5ccc(C(F)(F)F)cc5)no4)c3CO2)c(C)c1 (stereo unspecified),-
Cc1cnc(C2CCNC2)n1C(C)C (stereo unspecified),-
COC(=O)[C@@H]1Cc2c([nH]c3ccccc23)[C@@H]2C[C@@H](NCCNC(C)=O)C[C@@H](c3cccc(Cl)c3)N12,11.2µM
CCN1c2cc(C(=O)Nc3cccc(OC)c3)ccc2C(=O)N2CCCCCC21 (stereo unspecified),-
O=C(NCc1ccccc1)c1nc2c(o1)CCN(Cc1ccc(F)c(Cl)c1)CC2,-
CC1CCc2c(sc(NC(=O)CCCOc3ccccc3)c2C(N)=O)C1 (stereo unspecified),-
COc1ccc(OC)c(NC(=O)c2oc3c(c2C)-c2nn(Cc4ccc(Cl)cc4)cc2CC3)c1,10µM
CCc1cccc(Nc2ncncc2-c2nc(-c3ccccc3)no2)c1,-
Cc1c(-c2ccc(Cl)cc2)n[nH]c1C(=O)N[C@@H]1CCNC[C@H]1O,-
SMILES,Pf Dd2 growth
COc1ccc(NC(=O)c2c(NCc3sccc3C)sc3c2CCCCC3)c(OC)c1,13µM
COc1ccc(C(=O)NCC2CCOC2)cc1OC1CCN(C(C)C)CC1 (stereo unspecified),-
CCOc1ccccc1NC(=O)C1CC(=O)N(c2n[nH]c3ccccc23)C1 (stereo unspecified),-
CNC(=O)[C@@H]1CN(C(=O)c2cc(C)n(CCOC)c2C)C[C@H]1c1n[nH]c(C)n1,-
CC1(C)[C@H]2CC[C@@H](CNC(=O)c3ccccc3)[C@@H]1C2,-
CC(C)(C)OC(=O)N1CCC(c2c(C(=O)N3CCN(Cc4ccccc4)CC3)cnn2-c2ccc(Cl)cc2)CC1,11µM
CNC(=O)c1cnn2c1CN([S+](=O)([O-])c1cccc(C(F)(F)F)c1)CC2,-
O=C(Cn1ccn2nc(-c3ccccc3)c(CO)c2c1=O)N1CCCCCC1,-
O=C(C1CC1)N1CCCC(c2nc(CCOCC3CCOCC3)no2)C1 (stereo unspecified),-
CCN1c2cc(C(=O)Nc3ccc(Cl)c(C)c3)ccc2C(=O)N2CCCCCC21 (stereo unspecified),6.3µM
COc1cccc(-c2[nH]cnc2-c2ccccc2)c1OCCCn1ccnc1,3.2µM
COc1ccc(-n2nc3n(c2=O)CCN([S+](=O)([O-])c2cccc(C(F)(F)F)c2)C3)cc1,-
COc1ccc(-c2noc([C@@H]3Cc4nc[nH]c4CN3C(=O)CSCC(=O)O)n2)cc1,-
Brc1ccc2nc(-c3ccccc3)c(Nc3ccc4c(c3)OCO4)n2c1,-
COc1ccc(NC(=O)CSc2nc3c([nH]c4ccccc43)c(=O)n2-c2ccccc2)c(OC)c1,5µM
COC(=O)[C@@H]1Cc2c([nH]c3ccccc23)[C@H]2C[C@H](N3CCCCC3)C[C@@H](c3ccccc3F)N21,1.4µM
CC(=O)c1cccc(-n2c(=O)c3c4c(sc3n(Cc3cccc(C)c3)c2=O)CN(C(C)=O)CC4)c1,-
CN(CCc1noc(C2CN(C(=O)c3ccccc3C(F)(F)F)C2)n1)C(=O)C1CC1,-
Cc1ccsc1CN1CCCC2(Cc3ccccc3CNC2=O)C1 (stereo unspecified),-
CCNC(=O)N1CCC(OC2CCN(S(C)(=O)=O)CC2)CC1,-
Cc1cccc(CN(CCN2CCCCC2)CC2CCCN(C3CCCC3)C2)n1 (stereo unspecified),-
COc1ccc(CN2CCc3nc(C(C)C)nc(-c4ccc(O)cc4)c3C2)cc1,8.9µM

# Bioassay records from PubChem BioAssay.
